# B2AR arrestin = beta2AR (human) beta-arrestin recruitment activity | P07550 | beta-arrestin recruitment to beta2AR, cell-based reporter | Potency, µM (highest dose often 46.1 µM), without a hit: at the highest dose activation, most hits filed as activators | 330,000 tested, 0.02% active | AID 492947;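 further: potency means the concentration at half of the fitted maximal effect; 0% = DMSO controls and full agonism = EC100 isoproterenol or metaproterenol; nearly all actives have a fitted effect of over 65% in size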
# RGS4 inh = human RGS4 inhibition | P49798 | Transcreener GDP fluorescence polarization, RGS4-accelerated GTP hydrolysis | Potency, µM (highest dose often 114 µM), for the others: top-dose activity change, negative = inhibition, most hits filed as inhibitors | 390,000 tested, 0.039% active | AID 504845; further: potency means the concentration at half of the fitted maximal effect; on the % scale 0 is the no-effect control and ±100 the full control effect; nearly all actives have a fitted effect of over 75% in size
#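 MLSMR compounds (23 nl, pin-transferred) preincubated 10 min at room temperature with a 500nM (2x) first reagent, then RGS4 at 900nM (2x) plus Transcreener GDP mix added; fluorescence polarization (620/688 nm) read before and after 90 min at 30 °C.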
# D3 ag = agonists of human D3 dopamine receptor; P35462; max activation, %; 410,000 tested, 0.58% active; D3R DiscoveRx beta-arrestin cells, luminescence, 90 min; in the data active means max activation above about 30%; further: 0% is about no effect
#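 Agonist mode: compounds and dopamine controls were applied to plated cells for 90 min at 37 degrees C after an overnight attachment at 1500 cells/well. Luminescent read-out followed 30 - 60 minutes at room temperature with DiscoveRx detection reagent.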
# BRCA1 expr up = activators of BRCA1 expression; MCF7-BRCA1-FFLuc reporter, luminescence, 48 h; response scale: scaled: vehicle 0%, 10 µM genistein 100%; Potency, µM (titrated, usually from 46.1 µM), for inactives: at the top dose activation, most hits filed as activators; 380,000 tested, 1.1% active; AID 624202; further: potency means the concentration at half of the fitted maximal effect; nearly all actives have a fitted effect of over 80% in size
#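 Cells: MCF7-BRCA1-FFLuc, 2000/well. Exposure: 48 h, 37 °C, 5% CO2. Read: luminescence, 15 min post-substrate. Controls: genistein 10 microM (maximal activation), DMSO (neutral).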
# DRD3 antagonist = D3 dopamine receptor (human) antagonism; P35462; D3R cells, DiscoveRx beta-arrestin luminescence, antagonist mode; stronger effect = lower value; max response, negative = inhibition, %; 360,000 tested, 2.5% active; AID 652054; in the data active means max response below about -50%; inconclusive means no clear call, values can overlap the other calls; further: on the % scale 0 is the no-effect control and ±100 the full control effect
#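 Cells expressing the human receptor were seeded at 1500 cells/well, incubated overnight at 37 degrees C in 5% CO2, then exposed to library compounds with dopamine controls for 90 minutes at 37 degrees C before luminescent detection.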
# PTHR1 ag = PTHR1 (human) receptor agonism. Q03431. Potency, µM (series often up to 115 µM), for the others: at the top dose activation, usual class: activators. AID 743266. 410,000 tested, 0.075% active. HEK293 GP2 PTHR1 cells, GloSensor cAMP luminescence, 1 h; further: potency means the concentration at half of the fitted maximal effect; nearly all actives have a fitted effect of over 55% in size
# Target sequence (Q03431 whole entry, looked up): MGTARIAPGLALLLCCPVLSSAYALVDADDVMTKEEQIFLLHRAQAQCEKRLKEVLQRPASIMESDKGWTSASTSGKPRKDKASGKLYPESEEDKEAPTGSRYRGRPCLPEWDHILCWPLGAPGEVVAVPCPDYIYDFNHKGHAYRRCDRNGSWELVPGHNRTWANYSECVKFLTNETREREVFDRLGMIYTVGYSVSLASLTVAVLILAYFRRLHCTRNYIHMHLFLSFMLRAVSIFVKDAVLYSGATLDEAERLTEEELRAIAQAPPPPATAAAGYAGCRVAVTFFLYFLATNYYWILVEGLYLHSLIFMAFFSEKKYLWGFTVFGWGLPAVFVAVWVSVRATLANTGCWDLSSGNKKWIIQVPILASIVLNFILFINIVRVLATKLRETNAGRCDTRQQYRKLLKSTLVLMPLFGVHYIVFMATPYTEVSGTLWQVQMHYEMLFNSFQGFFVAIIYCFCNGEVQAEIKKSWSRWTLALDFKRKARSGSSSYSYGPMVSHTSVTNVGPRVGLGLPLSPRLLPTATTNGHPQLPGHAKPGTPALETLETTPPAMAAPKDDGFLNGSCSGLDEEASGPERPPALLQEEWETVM
#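 HEK-293-derived GP2 cells expressing PTHR1 and a GloSensor cAMP reporter, 3,000/well, plated overnight, given luciferin plus IBMX (each 0.5 mM as added) for 1 h at 37 °C, then compound for 1 h at 37 °C. Luminescence was read after 15 min at room temperature.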
# The depositor's hits bear a star; i = inactive; ? = inconclusive; . = no result given; [ ] = dose if it differs, or a comment. Sampled rows, rich in hits. Any-hit rate of the full collection: about 3.7%. Unless noted, the call rests on the fitted dose curve; in most records, active means well fitted curve in the direction sought with a large enough effect; inconclusive means small, poorly fitted or top-dose-only effect, or another doubt; inactive means no such curve, though single readings can be large; an effect the other way counts as inactive or inconclusive.
SMILES,B2AR arrestin,RGS4 inh,D3 ag,BRCA1 expr up,DRD3 antagonist,PTHR1 ag
CN1C(=O)C2(CCCCC2)C1c1ccccc1 (stereo unspecified),-1%,3%,-15,5%,-76*,-23%
Cc1ccccc1NC(=O)Cn1c(=O)n(Cc2ccc3c(c2)OCO3)c(=O)c2ccc(C(=O)NC3CCCCC3)cc21,.,-9%,0,13%,.,i
Cc1ccc(NC(=O)CCC(=O)c2cccs2)cc1F,0%,5%,-5,13µM*,-18,-6%
COc1cc(SC)ccc1C(=O)OCC(=O)NC1CCCC1,-1%,1%,-3,-1%,-4,-10%
CN(C)CCNc1nc(-c2ccccc2)nnc1C(F)(F)F,-1%,20%,3,-11%,-51*,-21%[57.5 µM]
Cc1ccc(SCc2ccc(C(=O)Nc3nccs3)o2)cc1,0%,-6%,-2,?,0,-41%
COC(=O)c1ccccc1NC(=O)c1sc(Cl)nc1C,-1%,-34%,7,-33%,-9,i
O=C(Nc1ccc(F)cc1)Nc1ccc2c(c1)OCO2,-1%,14%,12,?,-4,-13%
Cc1ccc(/C(O)=C2/C(=O)C(=O)OC2c2ccc(Cl)cc2)cc1 (stereo unspecified),0%,-19%,-10,39%,-19,-20%
CCC(C)NCCOc1ccc(C)cc1[N+](=O)[O-] (stereo unspecified),-1%,-11%,-17,2%,-60*,i
CN(C)c1ccc(C(=O)N/N=C/c2ccccn2)cc1,0%,8%,-11,86%,-9,-40%
Cc1ccc(NC(=O)c2ccc3nc(Cc4ccccc4)oc3c2)cc1F,.,0%,-6,.,.,-49%
C#C[C@]1(OC(C)=O)CC[C@H]2[C@@H]3CCC4=C/C(=N/O)CC[C@@H]4[C@H]3CC[C@@]21CC,.,.,37*,.,.,.
CCc1ccc(NC(=O)Cn2c(=O)n(CCCC(=O)NCc3ccccc3OC)c(=O)c3ccccc32)cc1,.,-7%,-11,15%,.,-22%
CN(C)CCCNc1nc2cc(-c3cccc(Cl)c3)sc2c(=O)n1C,.,.,-21,-8%,-60*,i
O=C(Nc1ccccc1)N1CCC(n2c(=O)[nH]c3ccccc32)CC1,0%,20%,1,3%,-7,i
CC/C(=N\NC(=O)c1csc(C)c1C)c1cccs1,-1%,-4%,2,?,?,-12%[57.5 µM]
CS(=O)(=O)c1ncc(Cl)c(C(=O)Nc2ccc3ccccc3c2)n1,0%,?,-30,-32%,-117*,-31%
Cc1ccc(NC(=O)C2CCN(S(=O)(=O)c3c(C)n[nH]c3C)CC2)c(C)c1,0%,-6%,-12,14%,14,0%
CCOc1cc(CNC(=O)c2ccc3nc(CCc4ccccc4)oc3c2)ccc1OC,.,-14%,0,.,.,i
CC(CNC(=O)c1nnc(Cc2ccc(F)cc2)o1)c1ccccc1 (stereo unspecified),.,9%,-12,.,.,i
Cc1nnc(SCC(=O)N2CCN(c3cccc(Cl)c3)CC2)n1C1CC1,0%,-6%,-5,-3%,-8,-40%
Cc1ccc(/C(C#N)=C\c2ccc(N3CCOCC3)o2)cc1,0%,?,-27,77%,-65*,-8%[57.5 µM]
COc1ccc(Nc2ccnc3ccccc23)cc1,-3%,37%,-7,23%,-21,-11%
COc1ccccc1NS(=O)(=O)c1cccc(C(=O)NC2CCN(Cc3ccccc3)CC2)c1,-4%,8%,-24,-10%,-95*,-76%
SMILES,B2AR arrestin,RGS4 inh,D3 ag,BRCA1 expr up,DRD3 antagonist,PTHR1 ag
CCc1nc2c(OCCn3cccc3)cccn2c1N(C=O)Cc1ccccc1,.,.,45*,-8%,-13,i
CC1(C)CC(=O)C=C(NC2=CC3OC(c4ccccc4)OCC3OC2=O)C1 (stereo unspecified),-1%,?,-4,-66%,-54*,-35%
O=C(c1ccc(Br)cc1)c1coc2ccc(O)cc12,.,0%,4,11µM*,-7,-14%
O=C(CCc1ccccc1)Nc1ccc2c(c1)OCO2,0%,17%,-2,93%,-14,i
CC(CC(=O)Nc1ccc2c(c1)c(=O)n(C)n2-c1ccccc1F)c1ccccc1 (stereo unspecified),.,.,-22,-6%,-90*,i
CCOc1ccc(-c2[nH]nc3c2C(c2cccnc2)C(C#N)=C(N)O3)cc1 (stereo unspecified),0%,-27%,-1,-11%,-51*,-6%[57.5 µM]
Cc1nc2cc3ccccc3cc2c(=O)[nH]1,0%,4%,-1,11µM*,-7,i
C=C1c2c(Cl)ccc(O)c2C(O)=C2C(=O)[C@]3(O)C(O)=C(C(N)=O)C(=O)[C@@H](N(C)C)[C@@H]3[C@@H](O)[C@H]12,.,.,4,.,.,.
CC1CCC(NC(=O)C(=O)Nc2ccc3c(c2)OCO3)CC1 (stereo unspecified),0%,-6%,-6,2.8µM*,-3,-8%
C#CCNC(=O)/C=C/c1ccc(C)cc1,-2%,23%,6,11µM*,5,-4%
COc1ccc(Nc2ncnc3ccccc23)c(OC)c1,-3%,?,7,5%,3,-34%[57.5 µM]
O=C(c1[nH]c(C(F)(F)F)nc1-c1ccccc1)N1CCN(c2ccccn2)CC1,.,.,-5,-33%,-19,-14%
O=C(O)c1ccc(-n2c(-c3cc(-c4ccco4)[nH]n3)n[nH]c2=S)cc1,0%,-41%,-11,-27%,-91*,-3%[57.5 µM]
CCOC(=O)c1cnn2c(C)cc(-c3ccc(F)cc3)nc12,0%,12%,0,2.8µM*,11,-18%
COc1ccc(/C=N/Nc2nc(-c3ccc(Cl)cc3)cc(C(F)(F)F)n2)c(OC)c1,-1%,-23%,2,-31%,10,-10%
COc1ccc(C(=O)CCC(C)(C)[N+](=O)[O-])cc1OC,0%,-10%,7,-5%,9,i
N=C(N)SCc1ccc(Cl)cc1Cl,7%,33%,1,-57%,-18,i
Nc1nc(NC(=O)c2cccc(S(=O)(=O)N3CCCCCC3)c2)nc(-c2ccccc2)n1,0%,4%,34*,-20%,-18,2%[57.5 µM]
O=S(=O)(c1ccc(Br)cc1)N1CCCN(Cc2cccc(F)c2)CC1,-1%,-13%,-8,-26%,-10,-26%
Cc1ccccc1CN(c1ccc(C(=O)N2CCN(C)CC2)cc1)S(C)(=O)=O,.,27%,8,19%,2,i
